This is a sample that favours compounds with a hit; in the whole collection about 1.4% have one here.
MOR-DOR inv ag: inverse agonists of MOR-DOR heterodimerization, primary screen, cell-based, luminescence; Mu-type opioid receptor (Homo sapiens) + Delta-type opioid receptor (Homo sapiens), …; cell-based MOR-DOR heterodimer luminescence, inverse agonism; 0.21% of 340,000 active; inhibition, % at 9.3 µM; in the data active means inhibition above about 22%, passing the limit was not always enough;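 further: 0% = cells with DMSO and 100% = wells without cells with DMSO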
Target sequence (P35372 whole entry, looked up): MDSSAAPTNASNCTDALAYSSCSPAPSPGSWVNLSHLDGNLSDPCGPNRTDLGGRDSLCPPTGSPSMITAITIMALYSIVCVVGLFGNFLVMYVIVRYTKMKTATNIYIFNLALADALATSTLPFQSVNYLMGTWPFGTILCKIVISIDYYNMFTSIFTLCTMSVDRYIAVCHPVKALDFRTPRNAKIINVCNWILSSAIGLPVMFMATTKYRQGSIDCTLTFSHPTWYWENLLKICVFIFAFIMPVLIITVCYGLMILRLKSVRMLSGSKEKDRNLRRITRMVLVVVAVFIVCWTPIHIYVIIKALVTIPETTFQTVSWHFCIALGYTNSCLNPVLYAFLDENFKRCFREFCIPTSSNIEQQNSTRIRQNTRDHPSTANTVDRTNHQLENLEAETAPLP
Target sequence (P41143 whole entry, looked up): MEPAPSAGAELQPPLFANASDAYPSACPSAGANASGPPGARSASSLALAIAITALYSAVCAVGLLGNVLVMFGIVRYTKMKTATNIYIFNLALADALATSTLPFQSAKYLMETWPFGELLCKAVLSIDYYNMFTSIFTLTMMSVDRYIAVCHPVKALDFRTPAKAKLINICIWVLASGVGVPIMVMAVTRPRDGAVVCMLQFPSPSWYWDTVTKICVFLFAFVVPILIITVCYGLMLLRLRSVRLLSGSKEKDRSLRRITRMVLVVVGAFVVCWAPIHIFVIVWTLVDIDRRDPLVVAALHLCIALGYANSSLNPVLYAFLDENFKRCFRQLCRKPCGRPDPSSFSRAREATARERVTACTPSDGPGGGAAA
p-CIP stab down: p/CIP-EGFP fusion destabilizers, primary screen, fluorescence, F442A cells. Q05BA5. 16 h. decrease of EGFP signal, % at 10 µM. 0.01% of 290,000 active. AID 1984, 2009;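 active means EGFP signal decrease of at least 30% at 10 µM or well 3 SD below plate mean, unless failing retest; inactive means the rest, including hits failing retest or dose response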
HTR5A ag ctr: HTR5A agonists in luminescence cell assay, primary screen, counter-screen for OPRM1-OPRD1 heterodimer agonist project, full-deck HTS | 5-hydroxytryptamine receptor 5A (Homo sapiens), P47898 | cell-based | activation, % at 9.3 µM | 0.61% of 340,000 active | AID 504692, 2011; in the data active means activation mostly above about 9.5%, no sharp cut-off; inactive means mostly below about 7.6%;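 further: 0% = cells with vehicle only and 100% = reference agonist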
MOR-DOR ag: agonists of OPRM1-OPRD1 heterodimerization, primary screen, cell-based, luminescence; Mu-type opioid receptor (Homo sapiens) + Delta-type opioid receptor (Homo sapiens), …; cells; activation, % at 9.3 µM; 0.3% of 340,000 active; AID 504326, 2011; in the data active means activation above about 18%;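 further: 0% = vehicle-treated cells and 100% = reference agonist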
MIN6 prolif: inducers of MIN6 beta-cell proliferation, primary screen, ATP luminescence, uHTS; MIN6 cells proliferation, ATPlite luminescence, 48 h; cells starved in 0.2% serum; 100% = growth in 10% serum; proliferation, % at 10 µM; 0.29% of 330,000 active; AID 2380, 2010;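 active means compounds whose signal lies at least 3.5 SD above the mean of all wells on their plate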;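 further: 0% = DMSO-treated cells in low-serum medium and 100% = 10% serum control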
HTR5A inv ctr: HTR5A inverse agonists in luminescence cell assay, primary screen, counter-screen for OPRM1-OPRD1 heterodimer inverse agonist project, full-deck HTS; HTR5A cell line, inverse agonism; 0.083% of 340,000 active; 5-hydroxytryptamine receptor 5A (Homo sapiens), P47898; inhibition, % at 9.3 µM; in the data active means inhibition mostly above about 23%, no sharp cut-off; inactive means mostly below about 18%;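 further: 0% = cells with DMSO and 100% = no-cell wells with DMSO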
OPRM1-D1 inv cf: inverse agonists of MOR-DOR heterodimerization, confirmation, cell-based, luminescence | shares compounds with MOR-DOR inv ag | cells expressing OPRM1/OPRD1 heterodimer | inhibition, % at 9.3 µM | 20% of 580 active | AID 504900, 2011; in the data active means inhibition above about 32%;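 further: 0% = cells with DMSO and 100% = wells lacking cells with DMSO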
HTR5A inv ctr2: HTR5A inverse agonists, counter-screen for OPRM1-OPRD1 inverse agonist project, cell-based, luminescence; shares compounds with MOR-DOR inv ag; HTR5A-expressing cells, inverse agonism; inhibition, % at 9.3 µM; 580 tested, under 10 active; AID 504914, 2011; call rule not given here;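 further: 0% = cells with DMSO and 100% = no-cell wells with DMSO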
The depositor's hits bear a star; i = inactive; / = no result shown.

SMILES	MOR-DOR inv ag	p-CIP stab down	HTR5A ag ctr	MOR-DOR ag	MIN6 prolif	HTR5A inv ctr	OPRM1-D1 inv cf	HTR5A inv ctr2
O=C1C(=O)N(CCS(=O)(=O)c2ccccc2)c2ccccc21	58*	0	-1	-12	-4	12	i	-14
O=C1N=C(c2ccccc2)S/C1=C\c1cccs1	34*	2	0	-6	-3	-8	-434	-45
O=C1/C(=C/c2ccccc2)Nc2ccccc21	36*	-2	-6	-7	-2	4	-25	-10
CNC(=S)NNC(=O)c1sc2cc(C(F)(F)F)cnc2c1-c1ccccn1	31*	11	-7	-6	-1	18	4	4
COc1ccc(N2CC(C(=O)N3CCN(S(=O)(=O)c4ccc(F)c(F)c4)CC3)CC2=O)c(OC)c1 (stereo unspecified)	2	/	7	0	/	-19	/	/
CS(=O)(=O)c1ccc(-c2sc3ccccc3c2C(=O)NCCCN2CCOCC2)cc1	8	/	2	-2	2	-8	/	/
Cc1ccc(OCCN(C)C(=O)CC2C(=O)NCCN2CC(C)(C)C)cc1 (stereo unspecified)	10	-23	1	-2	-1	-2	/	/
Cc1ccc(NC(=S)NNc2ncc(C(F)(F)F)cc2Cl)c(C)c1	49*	4	-11	-8	-2	11	-98	-4
CCCCc1ccc(NC(=S)N2CCN(C)CC2)cc1	11	-8	0	-2	-1	1	/	/
Cc1cccc(C)c1NC(=O)C(NC=O)c1ccc(Cl)cc1 (stereo unspecified)	33*	4	5	-7	0	-14	3	2
Cn1cccc1Cc1nnc(SCC(=O)NC2CCCC2)n1-c1ccc(F)cc1	12	12	1	-2	1	-4	/	/
O=C(CC1(O)C(=O)N(Cc2ccccc2)c2ccccc21)c1ccncc1 (stereo unspecified)	40*	-3	-9	-8	-6	22	-152	-117
OCCC1CN(CCCc2ccccc2)CCN1CCc1ccccc1 (stereo unspecified)	-33	-3	3	6	-2	-11	/	/
CC1Nc2ncnc(N3CCN(c4ccccc4)CC3)c2N(Cc2ccc(Cl)cc2)C1=O (stereo unspecified)	57*	/	-11	-10	-8	28	33*	63*
CCCn1ncc(CN2CCC(n3nccc3NC(=O)c3ccccc3OC)CC2)c1C	8	-3	3	-2	-3	-8	/	/
O=C1Nc2ccc(Cl)cc2C12Nc1ccccc1-c1nnc(SCc3ccccc3F)nc1O2 (stereo unspecified)	50*	-8	2	-9	/	4	i	-3
O=C(CCN1C(=O)C2C3CCC(C3)C2C1=O)OCC(=O)c1ccc(Br)cc1 (stereo unspecified)	16	-2	2	-3	1	-8	/	/
Cc1ccc(C2CC(=O)c3cnc(N4CC(C)CC(C)C4)nc3C2)cc1 (stereo unspecified)	/	-5	/	/	/	/	/	/
O=C(COC(=O)CN1C(=O)C(=O)c2ccccc21)OCN1C(=O)c2ccccc2C1=O	40*	-2	0	-8	-2	-4	19	-3
COc1ccc(S(=O)(=O)Nc2cccc3c2O[C@H](CN(C)S(=O)(=O)c2ccccc2)[C@@H](C)CN([C@H](C)CO)C3=O)cc1	16	/	3	-3	3	5	/	/
CCN(C(=O)COC(=O)c1ccc(-n2c(C)ccc2C)cc1)c1c(N)n(Cc2ccccc2)c(=O)[nH]c1=O	16	/	-4	-4	/	-5	/	/
O=C(CN1C(=O)C(=O)c2ccccc21)NC1CCCCC1	47*	-6	-5	-10	-5	12	48*	19
CCCN(CCC)c1nc(-c2ccccn2)nc2ccccc12	39*	-9	-1	-9	-5	3	-159	-19
CCC1c2ccccc2C(=O)C1C(N)=O (stereo unspecified)	10	/	-2	-2	/	6	/	/
Cc1ccc(S(=O)(=O)N2CC(=O)N3CCN(CCN)C3C2)cc1 (stereo unspecified)	11	/	5	-2	0	7	/	/
SMILES	MOR-DOR inv ag	p-CIP stab down	HTR5A ag ctr	MOR-DOR ag	MIN6 prolif	HTR5A inv ctr	OPRM1-D1 inv cf	HTR5A inv ctr2
O=C(NNC(=O)c1ccc2nc[nH]c2c1)c1ccccc1	0	/	6	0	-4	-16	/	/
CCC(=O)OCCNc1cc(Sc2nc3ccccc3[nH]2)c2nonc2c1[N+](=O)[O-]	43*	-2	-10	-8	/	-9	-10	-8
Cc1ccc(S(=O)(=O)CC(=O)N2CCOCC2)cc1	5	8	2	-1	-3	-4	/	/
CN(C)CC1CC/C(=C\c2ccc(O)cc2)C1=O (stereo unspecified)	41*	/	-6	-9	/	24	i	-26
O=[N+]([O-])c1c(NCCCO)cc(Sc2nc3ccccc3s2)c2nonc12	35*	-5	-5	-6	-6	2	30	12
O=C1C(=O)N(Cc2cccs2)c2ccccc21	48*	-18	0	-9	-5	0	16	-1
CCOCCc1nnc(NC(=O)c2cc(OC)c(OC)cc2[N+](=O)[O-])s1	10	-11	-3	-2	-1	9	/	/
CC(=O)Nc1ccc(NC2=C/C(=N/S(=O)(=O)c3cccs3)c3ccccc3C2=O)cc1	/	5	/	/	-5	/	/	/
c1ccc(C2OC3c4cccc5cccc(c45)C3N2c2ccccc2)cc1 (stereo unspecified)	38*	1	-4	-8	-6	9	-41	-2
CN1C(=O)/C(=C2/C=Cc3ccccc3N2CCCS(=O)(=O)O)SC1=S	32*	-13	-8	-6	-2	21	-52	-12
O=C1Nc2ccc(F)cc2C12Nc1ccccc1-c1nnc(SCc3ccccc3F)nc1O2 (stereo unspecified)	69*	-18	-4	-11	-4	10	72*	10
F[B-](F)(F)c1cc2ccccc2s1	16	/	3	-4	/	-10	/	/
CC(C)[C@H](NS(=O)(=O)c1cccc(Cl)c1)C(=O)OCC(=O)NC(=O)CN1CCCC1=O	12	/	-2	-3	-5	-9	/	/
O=C(NCCc1ccccc1Cl)C1CCC(=O)N(CC2CCCCC2)C1 (stereo unspecified)	-1	2	1	0	-2	16	/	/
Cc1ccc(NC(=S)NNc2ncc(C(F)(F)F)cc2Cl)cc1	55*	-5	-13	-10	0	32	-8	-18
Cc1ccccc1NC1(C#N)C(=O)Nc2ccccc21 (stereo unspecified)	58*	-6	-7	-12	2	4	-251	-6
Cc1ccc(Cl)cc1NC(=O)COC(=O)CC1CCCCC1	-32	/	1	8	-3	-3	/	/
